Laboratory results taken from PubChem BioAssay (NCI).
About 83,000 compounds went through this panel and 20% of them were active in at least one assay; those are over-represented in the sample as a whole.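 Treatment: one concentration, 48 hours, 96-well format. Scoring: percent growth, with anything below 10 considered active.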 A number with no mark means an inactive call. Active and inactive are the calls of the source.

The compounds below were run on SR leukemia (assay: NCI-60 one-dose screen, 48 h (100 = growth as untreated, 0 = no growth, -100 = all killed)). Conditions: 10 µM unless noted.

SMILES | growth
O=c1cc(-c2ccccc2)oc2c(O)c(O)ccc12 | 36.6%
COc1c(C(C)=O)c(OCCCCOc2c(C(C)=O)c(OC)c3ccoc3c2OC)c(OC)c2occc12 | 72.7%
CNc1cc(C(=O)O)nc(NC)n1 | 107%
O=[N+]([O-])c1cc([N+](=O)[O-])c(NN=C(c2ccc(O)cc2)c2ccc(O)cc2)cc1Cl | 18.8%
NC(=O)c1c(NC(=O)COC(=O)Cc2ccccc2F)sc2c1CCC2 | 125%
CCCCOC(=O)c1c(C)[nH]c(/C=C2\N=C(c3ccc[nH]3)C=C2OC)c1C | 14.5%
CC(C)[N+](C)(C)CC(O)COc1cccc2ccccc12 (configuration not stated) | 107%
CCCCCCCCCCCCNC(=S)N/N=C/c1ccccc1O | 44%
COCc1nc2ccccc2[nH]1 | 101%
CCCCCCCCCCCCCCNC(=O)Nc1ccc(Cl)c(Cl)c1 | 95%
CCN(CC)CCSC(=O)C(O)(c1ccccc1)C1CCCC1 (configuration not stated) | 96.7%
C=C1C(=O)O[C@H]2[C@H]1CC/C(COC(=O)NCc1ccc(Cn3c(=O)sn(-c4ccc(Cl)cc4)c3=O)cc1)=C\CC[C@@]1(C)O[C@@H]21 | 72.3%
CCOC(=O)c1c[nH]c2cc(OCC3CC3)c(OCC3CC3)cc2c1=O | 104%
Cc1cc(NN=C(c2ccc(O)cc2)c2ccc(O)cc2)c([N+](=O)[O-])cc1[N+](=O)[O-] | 84.9%
Nc1nnc(CSc2nnc3n(Cc4ccccc4)c(=O)c4c5c(sc4n23)CCCC5)s1 | 84%
N#Cc1c(Cl)nc(SCC2CO2)nc1-c1ccccc1 (configuration not stated) | 89.8%
O=C(C[n+]1ccn(CC(OCc2ccc(Cl)cc2Cl)c2ccc(Cl)cc2Cl)c1)c1ccc(F)cc1 (configuration not stated) | -52.9% (active)
O=C(O)CSCc1nnc2n(Cc3ccccc3)c(=O)c3c4c(sc3n12)CCCC4 | 75.6%
COc1ccc(OC)c([N+](=O)[O-])c1C(=O)CNC(C)=O | 118%
COc1ccc2c3ccnc(C(F)(F)F)c3n(CCCCN)c2c1 | 26.9%

The compounds below were run on RPMI-8226 leukemia in the same assay as above. Conditions: 10 µM unless noted.

SMILES | growth
Nc1nc(SCc2cccc([N+](=O)[O-])c2)c2[nH]cnc2n1 | 91.8%
N/C(=N\c1nc2ccccc2[nH]1)NC(=O)Cc1cccc2ccccc12 | 92.9%
O=C1NC(=O)c2cc([N+](=O)[O-])cc3cccc1c23 | 94.2%
COc1ccc(C2CC(c3cc(OC)c(OC)c(OC)c3)=NN2C(C)=O)cc1OCC(=O)Nc1nc2ccc(C(F)(F)F)cc2s1 (configuration not stated) | 42%
O=C(N/N=C/c1ccc([N+](=O)[O-])cc1)c1ccc(Br)o1 | 72%
O=C(NCc1ccccc1)C(Cl)Cl | 101%
COc1cc2c(c(OC)c1OC)-c1ccc(NNC(N)=S)c(=O)cc1[C@@H](NC(C)=O)CC2 | -11.9% (active)
CC(C)OC(=O)Nc1cc(F)c(F)cc1F | 101%
Nc1cc(C(=O)O)[nH]c(=S)n1 | 95%
COc1ccc(OC)c(NC=O)c1 | 127%
ClC1=C(Cl)C(Cl)=C(Cl)C1=Cc1ccccc1 | -22.7% (active)
O=C(O)c1cc([N+](=O)[O-])ccc1Br | 99%
COC(=O)c1cc2c(=O)[nH]cc3c2c(n1)CCC3 | 76.2%
CCN=C1C=CC(=C(c2ccc(N(CC)CC)cc2)c2ccc(N(CC)CC)cc2)c2ccccc21 | -39.8% (active)
O=c1[nH]c(CN2CCN(c3cccc(Cl)c3)CC2)nc2cc(Cl)ccc12 | 34.7%
c1ccc2c(c1)CN(CCCN1CCOCC1)C2 | 95.5%
Nc1cc(NN=C(c2ccc(O)cc2)c2ccc(O)cc2)c([N+](=O)[O-])cc1[N+](=O)[O-] | 74.3%
O=c1cc(-c2ccccc2)oc2c(O)c(O)ccc12 | 45.6%
COc1c(C(C)=O)c(OCCCCOc2c(C(C)=O)c(OC)c3ccoc3c2OC)c(OC)c2occc12 | 47.3%

SMILES | growth
CNc1cc(C(=O)O)nc(NC)n1 | 103%
O=[N+]([O-])c1cc([N+](=O)[O-])c(NN=C(c2ccc(O)cc2)c2ccc(O)cc2)cc1Cl | 67%
NC(=O)c1c(NC(=O)COC(=O)Cc2ccccc2F)sc2c1CCC2 | 130%
CCCCOC(=O)c1c(C)[nH]c(/C=C2\N=C(c3ccc[nH]3)C=C2OC)c1C | -32.1% (active)
CC(C)[N+](C)(C)CC(O)COc1cccc2ccccc12 (configuration not stated) | 94.1%
CCCCCCCCCCCCNC(=S)N/N=C/c1ccccc1O | 55.4%
COCc1nc2ccccc2[nH]1 | 108%
CCCCCCCCCCCCCCNC(=O)Nc1ccc(Cl)c(Cl)c1 | 72.6%
CCN(CC)CCSC(=O)C(O)(c1ccccc1)C1CCCC1 (configuration not stated) | 109%
C=C1C(=O)O[C@H]2[C@H]1CC/C(COC(=O)NCc1ccc(Cn3c(=O)sn(-c4ccc(Cl)cc4)c3=O)cc1)=C\CC[C@@]1(C)O[C@@H]21 | 4.32% (active)
CCOC(=O)c1c[nH]c2cc(OCC3CC3)c(OCC3CC3)cc2c1=O | 103%
Cc1cc(NN=C(c2ccc(O)cc2)c2ccc(O)cc2)c([N+](=O)[O-])cc1[N+](=O)[O-] | 123%
Nc1nnc(CSc2nnc3n(Cc4ccccc4)c(=O)c4c5c(sc4n23)CCCC5)s1 | 65.4%
N#Cc1c(Cl)nc(SCC2CO2)nc1-c1ccccc1 (configuration not stated) | 103%
O=C(C[n+]1ccn(CC(OCc2ccc(Cl)cc2Cl)c2ccc(Cl)cc2Cl)c1)c1ccc(F)cc1 (configuration not stated) | -46.3% (active)
O=C(O)CSCc1nnc2n(Cc3ccccc3)c(=O)c3c4c(sc3n12)CCCC4 | 76.9%
COc1ccc(OC)c([N+](=O)[O-])c1C(=O)CNC(C)=O | 93.4%
COc1ccc2c3ccnc(C(F)(F)F)c3n(CCCCN)c2c1 | 31.3%
